Shown are actives, neighbours in structure and some others; about 5.8% of the full set was active somewhere.
uPA generation – qHTS for Inhibitors of Cell Surface uPA Generation. cell surface uPA generation assay, qHTS. Potency, µM (highest dose often 38.3 µM), most hits filed as inhibitors. 0.31% of 330,000 active. AID 540303, 2011; active = well fitted inhibition curve with a large enough effect; inconclusive = small, poorly fitted or top-dose-only effect; inactive = no such curve, though single readings can be large or run the other way; tested in mouse RAW 264.7 cells; also: nearly all actives have a fitted effect of over 55% in size
TRPV1 ag – HTS Assay for Compounds that Act as Agonists of the Vanilloid Receptor 1; TRPV1-expressing cells, Fluo-8 calcium influx, agonist mode; activation, % at 8.33 µM; 0.19% of 320,000 active; in the data active = activation above about 80%; inconclusive = between about 30% and that limit
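Cells expressing TRPV1 were dye-loaded with Fluo-8 and read kinetically: 10 s baseline, 3 min after compound (agonist portion), then 2 min after EC20 capsaicin (allosteric enhancer portion). Calcium-bound dye fluorescence at 480/520 nm.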
Gal4-VP16 FLuc – VP16 counterscreen qHTS for inhibitors of ROR gamma transcriptional activity; Drosophila S2 Gal4-VP16 UAS-luciferase, luminescence, 20 h; Potency, µM (doses to about 53.6 µM), actives largely listed as inhibitors; 3.5% of 310,000 active;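 also: Gal4-VP16 expression switched on by copper sulfate through the metallothionein promoter; nearly all actives have a fitted effect of over 50% in size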
TRPV1 potentiator – HTS Assay for Compounds that Act as Potentiators of the Vanilloid Receptor 1; 0.02% of 320,000 active; AID 540277, 2011; TRPV1-expressing cells, Fluo-8 calcium influx, capsaicin EC20 potentiation; Transient receptor potential cation channel subfamily V member 1 (Homo sapiens), Q8NER1; potentiation, % at 8.33 µM; in the data active = potentiation above about 80%; inconclusive = between about 30% and that limit
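Fluo-8 calcium influx in TRPV1-expressing cells, kinetic read (ex 480/em 520 nm). Compound added and read 3 min for agonist activity, followed by capsaicin at EC20 final and 2 min further read for enhancement.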
RORgamma inh – qHTS for inhibitors of ROR gamma transcriptional activity; Nuclear receptor ROR-gamma (Mus musculus), P51450; Drosophila S2 Gal4-RORgamma UAS-luciferase reporter, 20 h; Potency, µM (highest dose often 53.6 µM), most hits filed as inhibitors; 5.4% of 310,000 active; also: nearly all actives have a fitted effect of over 60% in size
Target sequence (P51450 whole entry, looked up, the tested form may be a part): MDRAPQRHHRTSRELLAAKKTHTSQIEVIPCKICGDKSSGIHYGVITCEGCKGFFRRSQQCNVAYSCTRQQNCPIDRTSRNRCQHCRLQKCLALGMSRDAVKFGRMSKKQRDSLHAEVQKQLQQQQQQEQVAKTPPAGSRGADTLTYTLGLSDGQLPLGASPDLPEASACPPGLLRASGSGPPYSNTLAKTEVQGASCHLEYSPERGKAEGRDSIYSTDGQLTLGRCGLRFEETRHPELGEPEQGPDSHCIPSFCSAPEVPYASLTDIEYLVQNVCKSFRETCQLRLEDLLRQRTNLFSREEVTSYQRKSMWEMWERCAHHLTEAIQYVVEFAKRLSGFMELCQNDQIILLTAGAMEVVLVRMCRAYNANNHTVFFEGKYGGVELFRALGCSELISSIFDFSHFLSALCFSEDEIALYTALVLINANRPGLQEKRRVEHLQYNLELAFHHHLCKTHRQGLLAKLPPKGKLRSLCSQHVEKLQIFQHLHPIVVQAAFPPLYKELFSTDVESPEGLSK
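Luciferase reporter read in Schneider cells carrying Gal4-RORγ (mouse) and UAS-Photinus luciferase; cells given compound 1 h before 700 uM copper sulfate induction, then incubated 20 h at ambient temperature.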
Large screens that a line does not name were inactive. Unless noted, calls follow the shape of the dose curve; as a rule, active = well fitted curve in the direction sought with a large enough effect; inconclusive = small, poorly fitted or top-dose-only effect, or another doubt; inactive = no such curve, though single readings can be large; an effect the other way counts as inactive or inconclusive.

COC(=O)c1cc(=O)n(CCc2ccc(OC)c(OC)c2)c(=Nc2ccc(F)c(Cl)c2)s1	uPA generation 6.31µM, Gal4-VP16 FLuc inconclusive, RORgamma inh 17.8µM
COCCNc1nc2c(c(=O)n(C)c(=O)n2C)n1Cc1cccc(C)c1	Gal4-VP16 FLuc 10µM, RORgamma inh inconclusive
Cn1ncc2c(NNC(=O)c3ccccc3Cl)ncnc21	Gal4-VP16 FLuc inconclusive, RORgamma inh 1µM
CC(C)C[C@H](NC(=O)c1[nH]cnc1C(=O)Nc1ccccc1)C(=O)OC(C)(C)C	uPA generation inconclusive, TRPV1 ag inconclusive, Gal4-VP16 FLuc 8.9µM, RORgamma inh 5µM
Cc1ccc(NC2CCCN(C(=O)c3cc(C(C)C)[nH]n3)C2)cc1C (configuration not stated)	none
CCN1CNC(=S)N(C(C)c2ccccc2)C1 (configuration not stated)	Gal4-VP16 FLuc 13µM, RORgamma inh 10µM
O=C(/C=C/c1ccco1)Nc1ccccc1C(=O)O	Gal4-VP16 FLuc inconclusive, RORgamma inh inconclusive
CCOC(=O)c1cc(C)nn1-c1nc(Cl)cc(OC)n1	none
CCOC(=O)N1CCC(=NNC(=O)c2ccc(O)cc2)CC1	Gal4-VP16 FLuc inconclusive, RORgamma inh 8.9µM
CCC1(c2ccc(F)cc2)NC(=O)N(CC(=O)Nc2cccc(S(=O)(=O)N3CCCCC3)c2)C1=O (configuration not stated)	none (no result: Gal4-VP16 FLuc, RORgamma inh)
Cc1cnc(CNc2ncncc2-c2ccc3c(c2)OCO3)cn1	none (no result: uPA generation, TRPV1 ag, TRPV1 potentiator)
CN(C)S(=O)(=O)N1CCC(Oc2cccc(C(=O)N3CCSCC3)c2)CC1	RORgamma inh inconclusive
Fc1ccc2[nH]c3c(NCCN4CCOCC4)ncnc3c2c1	Gal4-VP16 FLuc 12.6µM, RORgamma inh inconclusive
Cc1cccnc1NCc1ccc(O)c2ncccc12	Gal4-VP16 FLuc 2.8µM, RORgamma inh inconclusive
Cc1ccc(C)c(-n2cc(CNCCCn3cccn3)c(-c3ccccc3)n2)c1	RORgamma inh 10µM
CCCOc1cccc(C(=O)NC(=S)Nc2ccccc2)c1	Gal4-VP16 FLuc inconclusive, RORgamma inh 8.9µM
CCCC(=O)NC(c1cccs1)c1cc([N+](=O)[O-])c2cccnc2c1O (configuration not stated)	Gal4-VP16 FLuc 4µM, RORgamma inh 5.6µM
Cc1ccc(/C=N/n2cc(-c3ccccc3)[nH]c2=S)s1	TRPV1 ag inconclusive, Gal4-VP16 FLuc 5µM, RORgamma inh 0.45µM
COc1ccc(CCNC(=O)C/C(C)=N/NC(=O)C2CCCCC2)cc1OC	Gal4-VP16 FLuc inconclusive
CC1CCC(NC(=O)COC(=O)CNC(=O)c2ccc3ccccc3c2)CC1 (configuration not stated)	none (no result: Gal4-VP16 FLuc, RORgamma inh)
NNC(=O)c1cccc(COc2ccc(Br)cc2)c1	TRPV1 ag inconclusive, RORgamma inh inconclusive
Nc1nc(-c2nn(Cc3ccccc3F)c3ncccc23)ncc1C1CC1	Gal4-VP16 FLuc 12.6µM, RORgamma inh 1.78µM (no result: uPA generation, TRPV1 ag, TRPV1 potentiator)
COc1ccc(-c2nc3n(c2C)Cc2ccccc2-3)cc1	RORgamma inh 11µM
CC(=O)N1c2ccc(S(=O)(=O)NCCC(=O)NCCc3cccc(C)c3)cc2CC1C (configuration not stated)	none
O=C(/C=N/NC(=O)c1ccccc1Br)c1ccccc1	RORgamma inh inconclusive
CO[C@]1(NC(=O)Cc2cccs2)C(=O)N2C(C(=O)O)=C(COC(N)=O)CS[C@H]21	none (no result: uPA generation, TRPV1 ag, TRPV1 potentiator)
C=CC(=O)Nc1cccc(N(C)c2ccnc(Nc3ccc(N4CCN(C)CC4)cc3)n2)c1	uPA generation 10µM (no result: TRPV1 ag, Gal4-VP16 FLuc, TRPV1 potentiator, RORgamma inh)
O=c1oc(-c2ccccc2)nc2c1C1(CCCCC1)Cc1ccccc1-2	none
O=C(NC(=S)Nc1ccccc1N1CCCC1)c1ccco1	none
CCOc1ccccc1/C=C/c1nc2ccccc2[nH]c1=O	RORgamma inh inconclusive
O=C(/C=C/c1c(Cl)cccc1Cl)n1cccn1	Gal4-VP16 FLuc 11µM, RORgamma inh inconclusive
COC(=O)[C@@H]1CCCN1Cc1nc(Cc2ccccc2F)no1	none
O=C(Nc1nnc(C2=COCCO2)o1)c1ccc(S(=O)(=O)N2CCCC2)cc1	none
Nc1nc2ccccc2n1/N=C/c1ccc(Br)cc1	none
CCOC(=O)c1ccc(NC(=O)c2nc[nH]c2C(=O)N[C@@H](CC(C)C)C(=O)OCc2ccccc2)cc1	Gal4-VP16 FLuc inconclusive, RORgamma inh 1.1µM
Cc1ccc(-c2nnn(C/C(N)=N/O)n2)cc1	Gal4-VP16 FLuc 2.82µM, RORgamma inh 2.82µM
N/C(=N\OC(=O)c1ccc(F)cc1)c1cccc([N+](=O)[O-])c1	none
COCCCNC(=O)Cn1ccc(NC(=O)OCc2ccccc2)nc1=O	none (no result: Gal4-VP16 FLuc, RORgamma inh)
COc1ccc2c(c1)CCc1c(C(=O)N3CCOCC3)noc1-2	TRPV1 ag 81.2 (no result: uPA generation)
O=C(NCCc1ccccc1)c1ccc2c(c1)OCCCO2	TRPV1 ag inconclusive, Gal4-VP16 FLuc 0.63µM, RORgamma inh 0.35µM
COc1ccc(/C=N/N=C2/NC(=O)C(CC(=O)NC(C)C)S2)cc1 (configuration not stated)	none
Cc1ccc(NC(=S)NCc2ccccc2)cc1C	none (no result: TRPV1 ag, Gal4-VP16 FLuc, TRPV1 potentiator, RORgamma inh)
CCNc1ncc2nc(C)c(=O)n(C3CC3)c2n1	none (no result: uPA generation, TRPV1 ag, TRPV1 potentiator)
CC1CCCC(NC(=S)NC(=O)c2cncc(Br)c2)C1C (configuration not stated)	TRPV1 ag inconclusive, Gal4-VP16 FLuc 5.6µM, RORgamma inh 2.8µM
O=C(ONC(=O)C1C2C=CC(C2)C1C(=O)NOC(=O)c1ccccc1)c1ccccc1 (configuration not stated)	none (no result: TRPV1 ag, Gal4-VP16 FLuc, TRPV1 potentiator, RORgamma inh)
COCCNC(=S)N/N=C(\C)c1ccc2cc(OC)ccc2c1	Gal4-VP16 FLuc 1µM, RORgamma inh 1µM
Cc1nn(-c2ccc(Cl)cc2)c(=O)c2ccccc12	none
O=C1c2cccc3c([N+](=O)[O-])ccc(c23)C(=O)N1c1ccc(Cl)cn1	Gal4-VP16 FLuc 7.9µM, RORgamma inh inconclusive (no result: uPA generation)
CSc1ccccc1C(=O)N1CCN(c2ncccn2)CC1	none
CCN(CC)c1ccc(/C=N/NC(=S)NCc2ccccc2)cc1	Gal4-VP16 FLuc 3.98µM, RORgamma inh 1.26µM
CCOC(=O)c1c(C)[nH]c(C(=O)COC(=O)CNC(=O)c2ccc(Cl)cc2Cl)c1C	none
CCNNC(=O)C(O)(c1cccc(C)c1)c1cccc(C)c1	none
O=[N+]([O-])c1ccc2nc(-c3ccc(Cl)cc3)n(OCc3ccccc3)c2c1	Gal4-VP16 FLuc inconclusive
C[C@H](O)c1[nH]c2cc(F)ccc2c1[C@H](C)O	none
O=C(Nc1ccon1)c1ccc2c(c1)OCO2	none (no result: uPA generation)
S=C(NCc1ccccc1)N/N=C/c1cccs1	Gal4-VP16 FLuc 0.79µM, RORgamma inh 0.4µM
Cc1cccc(OCCn2cc(/C=N/NC(=O)c3ccncc3)c3ccccc32)c1	Gal4-VP16 FLuc 5.6µM, RORgamma inh 4.5µM
Cc1[nH]n(-c2ccccc2)c(=O)c1C(=O)c1ccc(Cl)cc1	RORgamma inh 11µM
COc1ccc2c(c1)OCC(Cc1ccc(OC)c(O)c1)C2=O (configuration not stated)	RORgamma inh inconclusive (no result: uPA generation, TRPV1 ag, TRPV1 potentiator)
COc1cc(CNn2c(C)n[nH]c2=S)cc(Cl)c1OCc1ccccc1	RORgamma inh 7.94µM

Source: PubChem
